# Data as given in the supplement of paper PMC4022240.
# ± gives the standard deviation.
# T1: HaloTag-ATRX ADD domain (163-292)
# T1 chain: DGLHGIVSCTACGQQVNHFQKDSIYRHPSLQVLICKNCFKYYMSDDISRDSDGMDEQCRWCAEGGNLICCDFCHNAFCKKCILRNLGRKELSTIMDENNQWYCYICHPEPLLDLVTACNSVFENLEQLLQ
# What was measured:
# Assay in all cases: peptide microarray binding signal (635 nm), min-max normalized on array (fraction of array maximum); higher = stronger binding
# [1] = biological target: T1, HaloTag-ATRX ADD domain (163-292)
# Outline: (§1)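 Arrays carried histone 13-mer peptide–cellulose conjugates printed in triplicate on nitrocellulose alongside a Cy3 tracer. After overnight blocking at 4°C, they were incubated for 1 h at 4°C with biotin-labelled HaloTag reader fusions (10 nM to 1 μM) plus streptavidin-Alexa Fluor 647, or with rabbit histone antibodies (1:10,000 to 1:2,000) plus anti-rabbit Alexa 647. Scanning on an Axon GenePix 4000B used 635 nm for signal and 532 nm for misprints. The binding signal reported is each triplicate's mean spot intensity after per-library min-max scaling.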
# [2] = biological target: HaloTag-ING2 PHD (mouse Ing2 200-280)
# Outline: as §1
# [3] = biological target: anti-H3K4me3 antibody ab8580
# Outline: as §1
# [4] = biological target: anti-H3K9me3 antibody ab8898
# Outline: as §1
# [5] = peptide region: H4 38-50, peptide modifications: H4K44me3, binder concentration: 1:2,000 dilution
# [6] = peptide region: H4 38-50, peptide modifications: H4K44me3, binder concentration: 1:10,000 dilution
# [7] = peptide region: H4 38-50, peptide modifications: H4K44me3 H4R45me1, binder concentration: 1:2,000 dilution
# [8] = peptide region: H4 38-50, peptide modifications: H4K44me3 H4R45me1, binder concentration: 1:10,000 dilution
# [9] = peptide region: H4 38-50, peptide modifications: H4K44me2, binder concentration: 1:2,000 dilution
# [10] = peptide region: H4 38-50, peptide modifications: H4K44me2, binder concentration: 1:10,000 dilution
# [11] = peptide region: H4 38-50, peptide modifications: H4K44me2 H4R45me2s, binder concentration: 1:2,000 dilution
# [12] = peptide region: H4 38-50, peptide modifications: H4K44me2 H4R45me2s, binder concentration: 1:10,000 dilution
# [13] = peptide region: H4 53-65, peptide modifications: H4K59me2, binder concentration: 1:2,000 dilution
# [14] = peptide region: H4 53-65, peptide modifications: H4K59me2, binder concentration: 1:10,000 dilution
# [15] = peptide region: H4 38-50, peptide modifications: H4K44me2 H4R45cit, binder concentration: 1:2,000 dilution
# [16] = peptide region: H4 38-50, peptide modifications: H4K44me2 H4R45cit, binder concentration: 1:10,000 dilution
# [17] = peptide region: H4 38-50, peptide modifications: H4K44me3 H4R45cit, binder concentration: 1:2,000 dilution
# [18] = peptide region: H4 38-50, peptide modifications: H4K44me3 H4R45cit, binder concentration: 1:10,000 dilution
# [19] = peptide region: H4 38-50, peptide modifications: H4K44me1 H4R45me2s, binder concentration: 1:2,000 dilution
# [20] = peptide region: H4 38-50, peptide modifications: H4K44me1 H4R45me2s, binder concentration: 1:10,000 dilution
# [21] = peptide region: H4 38-50, peptide modifications: H4K44me1 H4R45me2a, binder concentration: 1:2,000 dilution
# [22] = peptide region: H4 38-50, peptide modifications: H4K44me1 H4R45me2a, binder concentration: 1:10,000 dilution
# [23] = peptide region: H4 38-50, peptide modifications: H4K44me2 H4R45me1, binder concentration: 1:2,000 dilution
binder,measurement,setting,value
ARRGGVKRISGLI [H4 38-50 A R R G G V Kme3 R I S G L I],peptide microarray binding signal,"[1]; peptide region: H4 38-50, peptide modifications: H4K44me3, binder concentration: 50 nM",0.00367 ± 6.4e-05
same,peptide microarray binding signal,"[1]; peptide region: H4 38-50, peptide modifications: H4K44me3, binder concentration: 500 nM",0.00671 ± 0.00031
same,peptide microarray binding signal,"[2]; peptide region: H4 38-50, peptide modifications: H4K44me3, binder concentration: 10 nM",0.00859 ± 9.7e-05
same,peptide microarray binding signal,"[2]; peptide region: H4 38-50, peptide modifications: H4K44me3, binder concentration: 100 nM",0.0129 ± 0.00014
same,peptide microarray binding signal,[3]; [5],0.00104 ± 4.6e-05
same,peptide microarray binding signal,[3]; [6],0.0016 ± 2.7e-05
same,peptide microarray binding signal,[4]; [5],0.0011 ± 0.0001
same,peptide microarray binding signal,[4]; [6],0.00161 ± 5.6e-05
ARRGGVKRISGLI [H4 38-50 A R R G G V Kme3 Rme I S G L I],peptide microarray binding signal,"[1]; peptide region: H4 38-50, peptide modifications: H4K44me3 H4R45me1, binder concentration: 50 nM",0.002821 ± 2.4e-05
same,peptide microarray binding signal,"[1]; peptide region: H4 38-50, peptide modifications: H4K44me3 H4R45me1, binder concentration: 500 nM",0.00524 ± 8.9e-05
same,peptide microarray binding signal,"[2]; peptide region: H4 38-50, peptide modifications: H4K44me3 H4R45me1, binder concentration: 10 nM",0.0104 ± 0.0012
same,peptide microarray binding signal,"[2]; peptide region: H4 38-50, peptide modifications: H4K44me3 H4R45me1, binder concentration: 100 nM",0.0257 ± 0.006
same,peptide microarray binding signal,[3]; [7],0.00143 ± 5.5e-05
same,peptide microarray binding signal,[3]; [8],0.001655 ± 1.6e-05
same,peptide microarray binding signal,[4]; [7],0.000951
same,peptide microarray binding signal,[4]; [8],0.000865 ± 9e-06
ARRGGVKRISGLI [H4 38-50 A R R G G V Kme2 R I S G L I],peptide microarray binding signal,"[1]; peptide region: H4 38-50, peptide modifications: H4K44me2, binder concentration: 50 nM",0.0141 ± 0.0019
same,peptide microarray binding signal,"[1]; peptide region: H4 38-50, peptide modifications: H4K44me2, binder concentration: 500 nM",0.0244 ± 0.00095
same,peptide microarray binding signal,"[2]; peptide region: H4 38-50, peptide modifications: H4K44me2, binder concentration: 10 nM",0.0118 ± 0.00032
same,peptide microarray binding signal,"[2]; peptide region: H4 38-50, peptide modifications: H4K44me2, binder concentration: 100 nM",0.0304 ± 0.0032
same,peptide microarray binding signal,[3]; [9],0.00204 ± 0.00018
same,peptide microarray binding signal,[3]; [10],0.00359 ± 0.00012
same,peptide microarray binding signal,[4]; [9],0.00169 ± 3e-05
same,peptide microarray binding signal,[4]; [10],0.00231 ± 5.5e-05
ARRGGVKRISGLI [H4 38-50 A R R G G V Kme2 Rme2s I S G L I],peptide microarray binding signal,"[1]; peptide region: H4 38-50, peptide modifications: H4K44me2 H4R45me2s, binder concentration: 50 nM",0.00586 ± 0.00025
same,peptide microarray binding signal,"[1]; peptide region: H4 38-50, peptide modifications: H4K44me2 H4R45me2s, binder concentration: 500 nM",0.0125 ± 0.00027
same,peptide microarray binding signal,"[2]; peptide region: H4 38-50, peptide modifications: H4K44me2 H4R45me2s, binder concentration: 10 nM",0.0175 ± 0.00042
same,peptide microarray binding signal,"[2]; peptide region: H4 38-50, peptide modifications: H4K44me2 H4R45me2s, binder concentration: 100 nM",0.0397 ± 0.019
same,peptide microarray binding signal,[3]; [11],0.00361 ± 0.00025
same,peptide microarray binding signal,[3]; [12],0.00611 ± 0.00033
same,peptide microarray binding signal,[4]; [11],0.0037 ± 0.00027
same,peptide microarray binding signal,[4]; [12],0.00484 ± 0.00089
ETRGVLKVFLENV [H4 53-65 E T R G V L Kme2 V F L E N V],peptide microarray binding signal,"[1]; peptide region: H4 53-65, peptide modifications: H4K59me2, binder concentration: 50 nM",0.00674 ± 0.0001
same,peptide microarray binding signal,"[1]; peptide region: H4 53-65, peptide modifications: H4K59me2, binder concentration: 500 nM",0.00752 ± 0.00054
same,peptide microarray binding signal,"[2]; peptide region: H4 53-65, peptide modifications: H4K59me2, binder concentration: 10 nM",0.0113 ± 0.00022
same,peptide microarray binding signal,"[2]; peptide region: H4 53-65, peptide modifications: H4K59me2, binder concentration: 100 nM",0.00758 ± 0.0001
same,peptide microarray binding signal,[3]; [13],0.00177 ± 0.00011
same,peptide microarray binding signal,[3]; [14],0.00394 ± 0.0003
same,peptide microarray binding signal,[4]; [13],0.00122 ± 2.8e-05
same,peptide microarray binding signal,[4]; [14],0.003113 ± 2.6e-05
ARRGGVKRISGLI [H4 38-50 A R R G G V Kme2 Rcit I S G L I],peptide microarray binding signal,"[1]; peptide region: H4 38-50, peptide modifications: H4K44me2 H4R45cit, binder concentration: 50 nM",0.00389 ± 6.7e-05
same,peptide microarray binding signal,"[1]; peptide region: H4 38-50, peptide modifications: H4K44me2 H4R45cit, binder concentration: 500 nM",0.00743
same,peptide microarray binding signal,"[2]; peptide region: H4 38-50, peptide modifications: H4K44me2 H4R45cit, binder concentration: 10 nM",0.007102 ± 3.2e-05
same,peptide microarray binding signal,"[2]; peptide region: H4 38-50, peptide modifications: H4K44me2 H4R45cit, binder concentration: 100 nM",0.0109 ± 0.00033
same,peptide microarray binding signal,[3]; [15],0.00136 ± 0.00012
same,peptide microarray binding signal,[3]; [16],0.00177 ± 2.9e-05
same,peptide microarray binding signal,[4]; [15],0.00104 ± 2.9e-05
same,peptide microarray binding signal,[4]; [16],0.0011 ± 2.9e-05
ARRGGVKRISGLI [H4 38-50 A R R G G V Kme3 Rcit I S G L I],peptide microarray binding signal,"[1]; peptide region: H4 38-50, peptide modifications: H4K44me3 H4R45cit, binder concentration: 50 nM",0.0125 ± 0.00042
same,peptide microarray binding signal,"[1]; peptide region: H4 38-50, peptide modifications: H4K44me3 H4R45cit, binder concentration: 500 nM",0.0116 ± 0.0018
same,peptide microarray binding signal,"[2]; peptide region: H4 38-50, peptide modifications: H4K44me3 H4R45cit, binder concentration: 10 nM",0.00836 ± 0.00091
same,peptide microarray binding signal,"[2]; peptide region: H4 38-50, peptide modifications: H4K44me3 H4R45cit, binder concentration: 100 nM",0.00588 ± 0.0012
same,peptide microarray binding signal,[3]; [17],0.00387 ± 0.00082
same,peptide microarray binding signal,[3]; [18],0.00502 ± 0.00084
same,peptide microarray binding signal,[4]; [17],0.00444 ± 0.00077
same,peptide microarray binding signal,[4]; [18],0.00467 ± 0.00024
ARRGGVKRISGLI [H4 38-50 A R R G G V Kme Rme2s I S G L I],peptide microarray binding signal,"[1]; peptide region: H4 38-50, peptide modifications: H4K44me1 H4R45me2s, binder concentration: 50 nM",0.006019 ± 2.1e-05
same,peptide microarray binding signal,"[1]; peptide region: H4 38-50, peptide modifications: H4K44me1 H4R45me2s, binder concentration: 500 nM",0.00619 ± 0.00016
same,peptide microarray binding signal,"[2]; peptide region: H4 38-50, peptide modifications: H4K44me1 H4R45me2s, binder concentration: 10 nM",0.0119 ± 0.00057
same,peptide microarray binding signal,"[2]; peptide region: H4 38-50, peptide modifications: H4K44me1 H4R45me2s, binder concentration: 100 nM",0.0102 ± 0.0013
same,peptide microarray binding signal,[3]; [19],0.00185 ± 0.00022
same,peptide microarray binding signal,[3]; [20],0.00451 ± 0.00035
same,peptide microarray binding signal,[4]; [19],0.00219 ± 0.00017
same,peptide microarray binding signal,[4]; [20],0.0034 ± 0.00013
ARRGGVKRISGLI [H4 38-50 A R R G G V Kme Rme2a I S G L I],peptide microarray binding signal,"[1]; peptide region: H4 38-50, peptide modifications: H4K44me1 H4R45me2a, binder concentration: 50 nM",0.0254 ± 0.0015
same,peptide microarray binding signal,"[1]; peptide region: H4 38-50, peptide modifications: H4K44me1 H4R45me2a, binder concentration: 500 nM",0.016 ± 0.00078
same,peptide microarray binding signal,"[2]; peptide region: H4 38-50, peptide modifications: H4K44me1 H4R45me2a, binder concentration: 10 nM",0.0305 ± 0.00031
same,peptide microarray binding signal,"[2]; peptide region: H4 38-50, peptide modifications: H4K44me1 H4R45me2a, binder concentration: 100 nM",0.0275 ± 0.00071
same,peptide microarray binding signal,[3]; [21],0.00417 ± 0.00012
same,peptide microarray binding signal,[3]; [22],0.00987 ± 0.00037
same,peptide microarray binding signal,[4]; [21],0.00331 ± 7.1e-05
same,peptide microarray binding signal,[4]; [22],0.00974 ± 0.0007
ARRGGVKRISGLI [H4 38-50 A R R G G V Kme2 Rme I S G L I],peptide microarray binding signal,"[1]; peptide region: H4 38-50, peptide modifications: H4K44me2 H4R45me1, binder concentration: 500 nM",0.00233 ± 8.5e-05
same,peptide microarray binding signal,"[2]; peptide region: H4 38-50, peptide modifications: H4K44me2 H4R45me1, binder concentration: 100 nM",0.00361 ± 0.00019
same,peptide microarray binding signal,[3]; [23],0.000491 ± 1.3e-05
same,peptide microarray binding signal,[4]; [23],0.000347 ± 9.2e-06
